BoNT-A LC inh2 = BoNT/A light chain protease inhibitors, primary screen, biochemical, flow cytometry, MLPCN library; inhibition, % at 10 µM; multiplex microsphere protease substrate cleavage; 360,000 tested, 0.17% active; Botulinum neurotoxin type A light chain protease (Clostridium botulinum A str. ATCC 3502); further: plate controls were buffer without enzyme for full effect and enzyme alone for no effect
Anthrax LF inh2 = Bacillus anthracis LF protease inhibitors, primary screen, biochemical, multiplex microsphere, MLPCN library; multiplex microsphere protease cleavage assay; AID 588501, 2011; inhibition, % at 10 µM; Lethal factor (Bacillus anthracis), P15917; 360,000 tested, 0.12% active; further: plate controls were buffer without enzyme for full effect and enzyme alone for no effect
CCHFV vOTU inh = CCHFV vOTU protease inhibitors, primary screen, biochemical, Pep-AMC substrate, fluorescence; 370,000 tested, 0.55% active; inhibition, % at 11.5 µM; AID 651958, 2012; Crimean-Congo hemorrhagic fever virus L polyprotein viral ovarian tumor (vOTU) protease …; in the data active means inhibition above about 30%; further: 0% = vehicle wells with enzyme and 100% = no enzyme wells
BoNT F protease = BoNT/F light chain protease inhibitors, primary screen, biochemical, flow cytometry, MLPCN library; Botulinum neurotoxin type F light chain protease (Clostridium botulinum); Multiplex microsphere protease cleavage assay; inhibition, % at 10 µM; 360,000 tested, 0.22% active; AID 588497, 2011; in the data active means inhibition above about 35%, passing the limit was not always enough; inconclusive means no clear call, values can overlap the other calls; further: plate controls were buffer without enzyme for full effect and enzyme alone for no effect
Bead autofluor = flagged as autofluorescent in microsphere protease counterscreen. compound autofluorescence counterscreen, microsphere flow cytometry; active compounds read high. fluorescence intensity (concentration not given with the values). 360,000 tested, 3.1% active; in the data active means fluorescence intensity above about 16000; inconclusive means no clear call, values can overlap the other calls
3CLpro inhibitor = SARS-CoV 3CLpro protease inhibitors, primary screen, biochemical, quenched FRET | Replicase polyprotein 1ab (Severe acute respiratory syndrome coronavirus), P0C6X7 | recombinant SARS-CoV 3CLpro, quenched FRET peptide cleavage | inhibition, % at 6 µM | 290,000 tested, 0.14% active | AID 1706, 2009; in the data active means inhibition above about 12%
Numbers without * were called inactive; ? = inconclusive; · = no result given. Rows were chosen to be rich in hits. Some 3.9% of all compounds tested hit in one or more screens of this group. Unless noted, no stated cut-off is given here; in the data, active means inhibition above about 30%; inconclusive means no clear call, values can overlap the other calls; inactive means below that.

SMILES	BoNT-A LC inh2	Anthrax LF inh2	CCHFV vOTU inh	BoNT F protease	Bead autofluor	3CLpro inhibitor
CC(=O)Nc1ccc(NC2=Nc3ccccc3N3C2=Nc2c(c(C)nn2-c2ccccc2)C3c2ccccc2)cc1 (centres undefined)	147*	68*	19	32	3420	-5
CCOc1ccc(CCNC(=O)c2ccc(C)c(S(=O)(=O)N3CCOCC3)c2)cc1OCC	0	-4	2	-2	2883	·
CC(C)[C@H](NC(N)=O)C(=O)NCCc1ccc(Cl)cc1	0	-1	1	2	3212	-1
Cc1nc2ccccc2c(=O)n1-c1nccs1	0	-2	13	7	5741	·
Clc1ccccc1-c1ccc(/C=N/n2cnnc2)o1	0	-4	15	0	16641*	-1
CCOC(=O)C(Cc1ccccc1)(NC(C)=O)C(=O)OCC	0	-4	-14	2	4348	2
COc1cc(/C=C2/C(=N)N3C=CSC3=NC2=O)ccc1OCCCOc1ccccc1C	5	5	-1	37*	4133	1
COc1ccc(Cn2c(SCc3ccc(C)cc3)nc3cc(OC)c(OC)cc3c2=N)cc1Cl	-1	-2	-7	-4	16606*	-3
COC(=O)C1(C(=O)OC)NOC2C(=O)N(c3ccccc3)C(=O)C21 (centres undefined)	?	1	2	0	22517*	0
COCCOC(=O)C1=C(C)N=C2SCCC(=O)N2C1c1cccc(Br)c1 (centres undefined)	-3	1	2	-6	17065*	2
CC(C(=O)Nc1ccc(Cl)cc1)c1ncc(C(F)(F)F)cc1Cl (centres undefined)	1	-1	0	-2	20389*	4
CCOC(=O)c1nn(-c2ccc(C)cc2)c(=O)cc1OCC(=O)Nc1cccc(C)c1	10	0	-3	43*	4308	·
Cn1nc(C(C)(C)C)cc1C(=O)NCC1CCN(C(=O)C(=O)c2cc3ccccc3o2)CC1	·	·	-4	·	·	·
Brc1ccc(CN2CCN(c3ncc(Cc4ccccc4)cn3)CC2)cc1	·	·	12	·	·	·
CN1CCN(CCCNC(=O)c2nnc(Cc3c(F)cccc3Cl)o2)CC1	10	-9	-16	9	18850*	5
O=C1CC(N2CCN(c3nc4ccccc4s3)CC2)C(=O)N1c1cccc(F)c1 (centres undefined)	-2	-8	1	-1	23609*	-1
CC(C)Cn1cc(C(=O)N2CCN(c3ccccn3)CC2)c2c3ccccc3n(C)c2c1=O	1	0	-17	4	16320*	-1
O=C1Nc2ccccc2C12Nc1ccccc1-c1nc3ccccc3n12 (centres undefined)	1	2	4	8	4276	1
N#CC/C(N)=N/Nc1nc2ccccc2nc1Cc1ccccc1	2	31*	-12	-50	2387	-4
CCc1ccc(NC(=O)C(C)OC(=O)c2cc(=O)[nH]c3ccc(S(=O)(=O)Nc4ccc(F)cc4)cc23)cc1 (centres undefined)	0	-1	-12	-4	2190	0
COc1ccc(CC(=O)NC(C)c2nnc(SCC(=O)c3ccc(OC)cc3)n2C)cc1 (centres undefined)	-1	-2	-9	-2	4304	4
CS(=O)(=O)c1ccc(C(=O)NC2CCOC2=O)cc1 (centres undefined)	?	-5	7	-6	21657*	-3
O=c1[nH]c(Nc2ccc(F)cc2)cc2ccccc12	?	-2	105*	-2	23479*	0
Cc1ccc[n+](CC(=O)Nc2cc(C(F)(F)F)ccc2Cl)c1	1	-4	-7	4	8478	-4
COc1ccc(Cn2ccc3ccc(-c4ccc5ccn(Cc6ccc(F)cc6)c5c4)cc32)cc1	·	·	8	·	·	·
SMILES	BoNT-A LC inh2	Anthrax LF inh2	CCHFV vOTU inh	BoNT F protease	Bead autofluor	3CLpro inhibitor
COc1ccc(C(=O)Nc2ccc3c(c2)C(=O)N(C)[C@H]2CC[C@H](CC(=O)NCC4CC4)O[C@@H]2CO3)cc1	·	·	-3	·	·	·
Cc1nn(CC(=O)Nc2ccc3c(c2)nc2n3CCOC2)c(=O)c2ccccc12	1	1	-2	1	21862*	6
COc1ccc(N2C(=O)CSC23CCCCC3)cc1	-1	-8	3	0	21829*	1
C[C@H](NC(=O)Nc1cccc(C(F)(F)F)c1)C(=O)O	?	-3	19	-4	21298*	2
CCOC(=O)C1CCCN(C/C=C/c2ccccc2[N+](=O)[O-])C1 (centres undefined)	10	-7	7	13	16661*	3
O=C(Nc1ccc(C(F)(F)F)cc1)c1cccn(Cc2ccc3c(c2)OC(F)(F)O3)c1=O	0	-1	0	-4	15928	-1
O=C(O)CSc1nnc(-c2ccncc2)n1CCc1ccccc1	-5	0	1	-6	22072*	-3
CC1=NN(c2ccc(Cl)cc2)C(=O)C1C(c1cccc(O)c1)c1c(C)[nH]n(-c2ccc(Cl)cc2)c1=O (centres undefined)	-1	-2	·	-1	2846	0
CC(C)N1CCCCC(NC(=O)c2cccs2)C1=O (centres undefined)	·	·	10	·	·	·
CCN1CCN(c2nc3ccccc3nc2C(C#N)S(=O)(=O)c2ccc(C)c(C)c2)CC1 (centres undefined)	0	-1	2	-2	22821*	-2
COCCNC(=O)c1cc2cc(Br)cc(Br)c2oc1=O	0	-4	-6	-2	4462	-1
COC(=O)C[C@@H]1CC[C@H]2[C@@H](COc3ccc(NC(=O)Nc4ccccc4C)cc3C(=O)N2C)O1	·	·	0	·	·	·
O=C(CSc1ncn(-c2ccccc2)n1)N1CCc2ccccc21	1	0	0	-8	4546	4
CC(COc1ccc(C#N)cc1F)CN1CCC(C(O)(c2ccccc2)c2ccccc2)CC1 (centres undefined)	·	·	-1	·	·	·
C=C1N(CCCCCC(=O)O)C(=O)OC12CCCCC2	1	2	3	1	22385*	0
CCOC(=O)[C@]12CCCC=C1N(CCCOC)C(=O)[C@@H]2CC(=O)NCCc1ccccc1OC	·	·	10	·	·	·
CCN1C(=O)CC(N2CCN(C(c3ccccc3)c3ccccc3)CC2)C1=O (centres undefined)	0	2	5	-12	3331	4
Cc1cnc(C(=O)Nc2ccc(C(C)C)cc2)cn1	0	-1	-4	-2	3899	-1
c1ccc(-c2nn[nH]n2)cc1	?	-14	-12	?	4346	2
O=C(Nc1ccon1)c1ccc2c(c1)OCO2	?	2	7	0	16433*	-1
O=[N+]([O-])c1cccnc1N1CCOCC1	?	5	-5	8	19529*	1
CCOC(=O)CCc1c(C)nc2c(c(C)nn2-c2ccccc2)c1C	1	9	-7	4	4196	-2

Compound activity from PubChem.
